Assay outcomes: PubChem BioAssay, University of Kansas High Throughput Screening Laboratory
In the library only some 3.5% were active in any assay of this set; here they are far more common.
Pf apPOL inh – Pf-apPOL DNA polymerase inhibition; Recombinant Pf-apPOL, molecular beacon fluorescence, 1.5 h; 0.25% of 210,000 active; AID 1794808; inhibition, % at 10 µM
mHTT CaM bind – inhibitors of human mutant huntingtin-calmodulin interaction; P42858; AlphaScreen His-mHTT/GST-CaM binding, luminescence; inhibition, % at 15 µM; 3.6% of 190,000 active; AID 1671202
Large screens that a line does not name were inactive; ! = a repeat was not active. Cut-off read from the data, not from the text of the source: active = inhibition above about 50%; inactive = the rest.

COc1cccc(C(=O)Nc2cccc3cccnc23)c1	none
CCn1ccc2oc(C)c(C(=O)N3CCN(c4cc(C)ccc4C)CC3)c2c1=O	mHTT CaM bind 85
CCc1ccc(N2C(=O)SC(Nc3ccc(S(N)(=O)=O)cc3)C2=O)cc1 (stereo unspecified)	none
COCCNC(=O)c1ccccc1N(Cc1ccccc1)S(=O)(=O)c1ccccc1	none
CCOc1ccc(S(=O)(=O)N=C2C=CC(=O)C(Br)=C2)cc1	mHTT CaM bind 73.0
O=[N+]([O-])c1cc([N+](=O)[O-])c2cc(-c3ccc4c(c3)OCO4)oc2c1	none
COc1ccc(/C=C2/C(=O)ON=C2C)cc1Br	none
NC(=O)c1c(NC(=O)c2ccc(Cl)cc2Cl)sc2c1CCCCCC2	none
CN(C)S(=O)(=O)Oc1cc2sc(=O)oc2cc1Cl	none
CC1=C(C(=O)Nc2ccccn2)C(c2ccccc2)C2=C(CCCC2=O)N1 (stereo unspecified)	Pf apPOL inh 52
COc1cccc2c1OC1(CCC(C)CC1)N1N=C(c3ccc(C)o3)CC21 (stereo unspecified)	mHTT CaM bind 85
Cc1ccc(-c2cc(C(=O)Nc3ccncc3)c3ccccc3n2)o1	mHTT CaM bind 74
O=C(Nc1cccc2cccnc12)c1ccc(-n2ccnc2)nn1	mHTT CaM bind 61
O=c1[nH]c(-c2ccc(F)cc2)cn1-c1ccc(Br)cc1	none
CCCNC(=O)c1cnc2c(c(C)nn2C)c1Nc1ccc(C)cc1	none
CC(=O)NCc1csc(C2CCN(S(=O)(=O)c3ccc(F)c(F)c3)CC2)n1	none
COc1c(C)c(C)c(OC)c(S(=O)(=O)N2CCCCC2)c1C	none (no result: Pf apPOL inh)
Cc1cc(Br)c(O)c(C2NC(C(=O)O)Cc3c2[nH]c2ccccc32)c1 (stereo unspecified)	none
CC(C)NC(=O)c1cc(N2CCOCC2)nc2ccccc12	none
C=CCOc1ccccc1CNc1cc(OC)ccc1OC	mHTT CaM bind 67
C1=C(c2ccccc2)Nc2nnnn2C1c1ccco1 (stereo unspecified)	none
NS(=O)(=O)c1ccc2c(c1)C1C=CCC1C(C(=O)O)N2 (stereo unspecified)	none
COc1ccc(S(=O)(=O)N2CCC(C(=O)Nc3ncnc4c3CCC4)CC2)cc1	none
CCc1onc(C)c1C1CCCN1Cc1ccc(O)cc1 (stereo unspecified)	none
COc1cccc(NC(=O)c2ccccc2Cl)c1	none
CCN1CCN(c2cc(-c3nc(-c4ccccc4)no3)c3ccccc3n2)CC1	mHTT CaM bind 65.7
OCCN(CCO)CC(O)Cn1c2ccc(Cl)cc2c2cc(Cl)ccc21 (stereo unspecified)	mHTT CaM bind 100.2
Cc1ccc(CNC(=O)CN2C(=O)/C(=C/c3ccccc3C)Sc3ccccc32)cc1	none
COc1ccc(CNC(=O)c2cnn3c(C)c(Cc4cccc(Cl)c4)c(C)nc23)cc1	none
Cc1n[nH]c(C)c1Sc1ccccc1N=Cc1cc(Cl)ccc1O	none
CCNS(=O)(=O)c1cccnc1Nc1cccc(Cl)c1	none
CC1(C)CC(=O)C2=C(C1)OC(N)=C(C#N)C2c1cn(-c2ccccc2)nc1-c1ccc(Cl)cc1 (stereo unspecified)	mHTT CaM bind 100
O=C(Nc1ccc(C2(C(=O)NCc3ccc(F)cc3)CCC2)cc1)C1CC1	none
NNc1nnc(-c2ccccc2)c2ccccc12	mHTT CaM bind 68
Cc1ccccc1-n1nc2c(c1NC(=O)c1cccc([N+](=O)[O-])c1)CSC2	none
COc1ccccc1-c1cnn2c(Nc3ccc(NC(C)=O)cc3)cc(C)nc12	mHTT CaM bind 54
CCc1ccc(C2=CC(c3cccc(F)c3)n3ncnc3N2)cc1 (stereo unspecified)	none
O=C1NC(=O)/C(=C/c2cc(Br)cc(Cl)c2O)S1	mHTT CaM bind 60
O=C1CSC(c2ccc3c(c2)OCO3)N1c1ccc(F)cc1F (stereo unspecified)	none
COc1cccc(C2Nc3ccc(C(C)=O)cc3C3C=CCC32)c1OC (stereo unspecified)	mHTT CaM bind 64
CCOc1ccccc1C1CC(c2ccc(I)cc2)Nc2ncnn21 (stereo unspecified)	mHTT CaM bind 54
Cn1ccc2c(N3CCCC3)cc3c(c21)C1CCC3O1 (stereo unspecified)	none
CCOc1ccc(-c2[nH]nc3c2C(c2ccccc2F)C(C#N)=C(N)O3)c(OCC)c1 (stereo unspecified)	mHTT CaM bind 51
O=C1/C(=C/c2cccnc2)CS/C1=C\c1cccnc1	none
CC[C@@H]1C(c2cccc(C)c2)=NN(c2ccccc2)[C@H]1C(=O)N1CCOC1=O	none
CC1=NN(c2ccc(C)c(C)c2)C(=O)/C1=C/c1ccc([N+](=O)[O-])cc1	mHTT CaM bind 53.0
CCCC(=O)Nc1nc(-c2ccccc2)cs1	none
CSC(=C(C#N)S(=O)(=O)C(C)C)N1CCOCC1	none (no result: mHTT CaM bind)
CCC(C)NC(=O)C1CCN(c2c(C)cccc2C)C1=O (stereo unspecified)	none
COCCNC(=O)c1noc2c1CCc1ccc(OC)cc1-2	none
N#CC(C#N)=CNc1cc(Cl)ccc1Cl	none (no result: Pf apPOL inh)
COc1ccc(NC(=O)N2CC=C(c3cn(C)c4ncccc34)CC2)cc1OC	none
CC(=O)Nc1nc(C)c(-c2csc(Nc3ccc(N(C)C)cc3)n2)s1	mHTT CaM bind 96
Cc1ccc(NC(=O)CCCn2nc(C)c([N+](=O)[O-])c2C)cc1C	none
COc1cccc(CC(=O)N2CCCC2c2cc(C)no2)c1 (stereo unspecified)	none
Ic1ccc(-c2csc(Nc3ccc4c(c3)OCO4)n2)cc1	mHTT CaM bind 62
CC(=O)Nc1c(C(=O)c2ccc(F)cc2)oc2ccc(Cl)cc12	none
CC(C)C(=O)NC(c1cccc([N+](=O)[O-])c1)c1ccc2cccnc2c1O (stereo unspecified)	mHTT CaM bind 100
COc1ccc(Br)cc1CN1C(=O)CCC1(C)C(=O)NC1CCC(C)CC1 (stereo unspecified)	none
COc1cc(OC)c2c(-c3ccccc3)cc(=O)oc2c1C(CCN1CCCC(C)C1)c1ccc2c(c1)OCO2 (stereo unspecified)	mHTT CaM bind 100.2
Cc1cc(Nc2ccc(N(C)C)cc2)c2cc(Cl)ccc2n1	mHTT CaM bind 73.3
CC(C)CN(CC(C)C)C(=O)c1ccccc1NC(=O)CN1C(=O)c2ccccc2C1=O	none
COc1ccc(NC(=O)N2CCC(CCOc3cccnc3)CC2)cc1	none
COc1ccccc1-n1c(O)c(C=Nc2ccc(C(F)(F)F)cc2)c2ccccc2c1=O	none
Fc1cccc(-c2csc(COc3ccc(C4SCCS4)cc3)n2)c1	none (no result: mHTT CaM bind)
Cc1cccc(N=Cc2cc3c(cc2[N+](=O)[O-])OCO3)c1	mHTT CaM bind 86.0
COc1ccc(CCNC(=O)c2cnn3c(C)c(Cc4cc(C)ccc4C)c(C)nc23)cc1OC	mHTT CaM bind 53.0
Nc1nc2nc(-c3ccccc3)cc(C(F)(F)F)n2n1	none
O=C(NC1CC1)c1ccc(OCC2CCCN(C(=O)c3ccc(F)c(Cl)c3)C2)cc1 (stereo unspecified)	none
C#CCN1C(=O)C(O)(CC(=O)c2ccc(F)cc2)c2ccccc21 (stereo unspecified)	none
Cc1ccc(NC(=O)CSc2nc(N)cc(N)n2)cc1	none
CCc1nnc2ccc(-c3noc(-c4ccc(C)c(C)c4)n3)cn12	none
